{"source": "PubChem BioAssay", "note": "Inconclusive results are not listed. Values without a mark were called inactive.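 Rule for the calls: active = viability at or below 27.92% in each of two runs, the all-compound median minus 4 SD; inconclusive = no clear call, values can overlap the other calls; inactive = the rest.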"}
{"test": "growth suppression of PTEN-deleted HCT116, pilot screen, cell-based, HCT116 clonal line, CellTiter-Glo (AID 824);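 note: 0% = 20 µM Hyamine control and 100% = vehicle cell control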", "conditions": "60 h, at 10 µM, stronger effect = lower value", "units": {"viability": "%"}}
{"smiles": "COCCNS(=O)(=O)c1cccc2cccnc12", "viability": 92.2}
{"smiles": "Cc1ccc(C)c(N2CCN(C(=O)CCS(=O)(=O)c3cccc4nonc34)CC2)c1", "viability": 91.8}
{"smiles": "Cc1cccc(-n2ccnc2SCC(=O)Nc2nnc(C)s2)c1", "viability": 72.8}
{"smiles": "CC(=O)CSc1nc2ccc(Nc3nc(N4CCOCC4)nc(N4CCOCC4)n3)cc2s1", "viability": 73.5}
{"smiles": "CCOC(=O)c1c(CN(CC)CC)oc2cc(Br)c(O)cc12", "viability": 81.6}
{"smiles": "CCc1ccc2nc(NC3=NCN(CCOC)CN3)nc(C)c2c1", "viability": 66.9}
{"smiles": "CCN(Cc1ccccc1)S(=O)(=O)c1ccc(S(=O)(=O)N2CCN(CCC#N)CC2)cc1", "viability": 83.9}
{"smiles": "CCCCS(=O)CC(COCc1ccccc1)OC(=O)CSc1nc(C)cc(C)n1", "note": "(stereo not given)", "viability": 94.7}
{"smiles": "COc1ccc(C(=O)N2CCC(C(=O)Nc3ccc(OC)c(OC)c3)CC2)cc1", "viability": 89}
{"smiles": "CSC1=NCCN1C(=O)Cc1ccc(Cl)cc1", "viability": 96.7}
{"smiles": "O=C1NCCCC1C(=O)N1CCN(C(c2ccccc2)c2ccccc2)CC1", "note": "(stereo not given)", "viability": 94.3}
{"smiles": "O=C(CCNS(=O)(=O)c1cccc2nsnc12)NC1CCCc2ccccc21", "note": "(stereo not given)", "viability": 90.3}
{"smiles": "COc1ccc(C(=O)N2CCN(c3ccc(C)cc3C)CC2)cc1OC", "viability": 85.7}
{"smiles": "CCc1ccccc1N1CSC2=C(C#N)C(c3ccccc3F)CC(=O)N2C1", "note": "(stereo not given)", "viability": 76.5}
{"smiles": "CN1C(=O)CC(N2CCN(c3ncccn3)CC2)C1=O", "note": "(stereo not given)", "viability": 100}
{"smiles": "CCCCN(C)CCNC(=O)Cn1c(=O)sc2ccccc21", "viability": 96.6}
{"smiles": "Cc1ccc(S(=O)(=O)Cc2ccc(C(=O)N3CCN(c4ccccn4)CC3)o2)cc1", "viability": 79.8}
{"smiles": "CCOC(=O)C1CCN(C(=O)CN(c2ccc(OC)c(OC)c2)S(=O)(=O)c2ccccc2)CC1", "viability": 94.6}
{"smiles": "CCc1cc(C(=O)COc2ccccc2F)c(O)cc1O", "viability": 99.5}
{"smiles": "O=C(Cn1cc2c(n1)CCCC2)NCC1CCCO1", "note": "(stereo not given)", "viability": 95.9}
{"smiles": "COC(=O)C(C(=O)OC)=C(/C=C/N(C)C)N(C)C", "viability": 101}
{"smiles": "CCCS(=O)(=O)c1nc(S(=O)(=O)c2ccc(C)cc2)c(N2CCCC2)s1", "viability": 96.3}
{"smiles": "COc1cccc(CNC(=O)CCS(=O)(=O)c2cccc3nonc23)c1", "viability": 91}
{"smiles": "N#CC1=C(O)CCCn2c1nc1ccccc1c2=O", "viability": 97}
{"smiles": "COc1cc(S(=O)(=O)NCc2ccc3c(c2)OCO3)ccc1Cl", "viability": 95.5}
{"smiles": "Cc1nc2sc(C(c3ccccc3)N3CCN(CCO)CC3)c(O)n2n1", "note": "(stereo not given)", "viability": 98.6}
{"smiles": "CC1=CC(C)(C)N(C(=O)CSc2nccn2C)c2cc(C)ccc21", "viability": 84}
{"smiles": "c1ccc(-c2nnc(-c3ccccn3)nn2)nc1", "viability": 83}
{"smiles": "CC1=C(C(=O)N(C)C)C(c2cccc(Cl)c2)NC(=O)N1", "note": "(stereo not given)", "viability": 94.9}
{"smiles": "COc1ccc(S(=O)(=O)N2CCN(C)CC2)cc1Br", "viability": 92}
{"smiles": "CC1(C)Cc2c(C#N)c(NCCCO)nc(-c3ccccc3)c2CO1", "viability": 85.3}
{"smiles": "O=C(O)c1ccc(NC(=O)C2C3CCC(C3)C2C(=O)O)cc1", "note": "(stereo not given)", "viability": 98.8}
{"smiles": "COc1ccccc1C(=O)NCc1ccc2c(c1)OCO2", "viability": 107}
{"smiles": "COc1ccc(OC)c(NC(=O)Nc2ccccc2C)c1", "viability": 95.9}
{"smiles": "O=C(Cn1c(=O)oc2cc(S(=O)(=O)N3CCc4ccccc43)ccc21)NC1CCCC1", "viability": 73.9}
{"smiles": "C=CCOc1cccc(C2C(C(=O)c3ccco3)=C(O)C(=O)N2CCN2CCOCC2)c1", "note": "(stereo not given)", "viability": 93.2}
{"smiles": "COc1ccc(C2CC3CC(c4ccccc4)N2O3)cc1", "note": "(stereo not given)", "viability": 93.5}
{"smiles": "COc1ccc(N2CC(C(=O)NC3CC(C)(C)NC(C)(C)C3)CC2=O)cc1", "note": "(stereo not given)", "viability": 104}
{"smiles": "O=C(NCC1CCCO1)C1CC(=O)N(c2ccc(F)c(Cl)c2)C1", "note": "(stereo not given)", "viability": 94.1}
{"smiles": "COc1cc(NC(=O)COc2ccc(F)cc2)nc(OC)n1", "viability": 101}
